# Reference: PubChem BioAssay (Tox21)
# Several values for one entry are separate records, joined by “and”; a condition that tells them apart may be missing. Equal entries are not always repeated. Inconclusive results are not listed. Entries that show only a call come without a potency. More than one record can exist for a structure, and the calls need not agree. Activity calls are given as the source filed them. Unless noted, calls follow the shape of the dose curve; as a rule, active = well fitted curve in the direction sought with a large enough effect in the repeat runs; inconclusive = weak or mixed curves; inactive = no such curve, though single readings can be large; an effect the other way counts as inactive or inconclusive.
# Legend:
# [1] = qHTS assay to identify small molecule antagonists of the estrogen related receptor (ERR) signaling pathway from Tox21 library - cell viability counter screen (AID 1224834); also: nearly all actives have a fitted effect of over 30% in size; also: potency is read from the fitted curve at half-maximal effect
# Outline: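 Seeded ERR cells were rested 6 h at 37 C/5% CO2 before compounds, positive and negative controls or DMSO were added. Incubation continued for 17.5 h, and viability was then quantified by CellTiter-Fluor fluorescence.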
# [2] = molecular target: Luciferin 4-monooxygenase (Photinus pyralis) (UniProt P08659); assay: qHTS assay to identify small molecule inhibitors of firefly luciferase (AID 1224835); also: nearly all actives have a fitted effect of over 25% in size; also: potency is read from the fitted curve at half-maximal effect
# Outline: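 Biochemical qHTS: compounds run as interplate titrations against purified firefly enzyme, with D-luciferin and ATP each at its KM concentration. Light output recorded by CCD imaging.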
# [3] = qHTS assay to identify small molecule agonists of the constitutive androstane receptor (CAR) signaling pathway - cell viability counter screen (AID 1224836); also: nearly all actives have a fitted effect of over 45% in size; also: potency is read from the fitted curve at half-maximal effect; as to viability change, negative = cytotoxic: series mostly up to about 92 µM
# Outline: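 Fluorescence from CellTiter-Fluor indicates live cells after 23 h exposure. The human hepatoma line expresses hCAR and a CYP2B6-2.2kb reporter. Incubation medium contains 0.75 uM PK11195 (final).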
# [4] = qHTS assay to identify small molecule antagonists of the estrogen related receptor signaling pathway with the pleiotropic PPARgamma coactivator (PGC) from Tox21 10K library - cell viability counter screen (AID 1224840; active = well fitted cell-killing curve with a large enough effect in the repeat runs, not every such curve was filed as active; also: nearly all actives have a fitted effect of over 40% in size; also: potency is read from the fitted curve at half-maximal effect)
# Outline: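 Seeded PGC/ERR cells (2,000/well, 6 h, 37 C/5% CO2) get compound by pin tool; 17.5 h incubation at 37 C; CellTiter-Fluor added, 30 min, fluorescence measured.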
# [5] = molecular target: Thyrotropin receptor (Homo sapiens) (UniProt P16473); assay: qHTS assay to identify small molecule agonists of the thyroid stimulating hormone receptor (TSHR) signaling pathway (AID 1224843; calls by dose curve; also: nearly all actives have a fitted effect of over 45% in size; also: potency is read from the fitted curve at half-maximal effect)
# Outline: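 Agonist-mode screen: TSHR HEK293 cells received test chemicals for half an hour at room temperature, then HTRF cAMP detection reagents for one hour prior to fluorescence measurement. Each chemical ran as a 15-concentration series, triplicated.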
# [6] = qHTS assay to identify small molecule antagonists of the constitutive androstane receptor (CAR) signaling pathway - cell viability counter screen (AID 1224837); also: nearly all actives have a fitted effect of over 45% in size; also: potency is read from the fitted curve at half-maximal effect
# Outline: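 To flag cytotoxic false antagonists, HepG2 hCAR/CYP2B6-2.2kb cells were treated 23 hr with 15-concentration compound series and 50 nM CITCO at 37 C/5% CO2; CellTiter-Fluor fluorescence was the measured end point.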
# [7] = qHTS assay to identify small molecule agonists of the estrogen related receptor signaling pathway with the pleiotropic PPARgamma coactivator (PGC) from Tox21 10K library (AID 1224842); also: nearly all actives have a fitted effect of over 15% in size; also: potency is read from the fitted curve at half-maximal effect
# Outline: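 PGC/ERR reporter cell line, 2,000 cells per well, incubated 6 h at 37 C before 23 nL compound in DMSO was added. After 18 h at 37 C, One-Glo luminescence read following 30 min at room temperature.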
# [8] = molecular target: Nuclear receptor subfamily 1 group I member 3 (Homo sapiens) (UniProt Q14994); assay: qHTS assay to identify small molecule antagonists of the constitutive androstane receptor (CAR) signaling pathway (AID 1224838);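 also: HepG2 cells stably expressing hCAR with CYP2B6 luciferase reporter stimulated by CITCO; nearly all actives have a fitted effect of over 40% in size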
# Outline: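 Human hepatoma HepG2 cells expressing hCAR and a CYP2B6 promoter (2.2 kb) luciferase construct; compound titration (15 points) with 50 nM CITCO final, 24 h at 37 C/5% CO2; luminescence via ONE-Glo after 30 min at room temperature.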
# [9] = molecular target: Nuclear receptor subfamily 1 group I member 3 (Homo sapiens) (UniProt Q14994); assay: qHTS assay to identify small molecule agonists of the constitutive androstane receptor (CAR) signaling pathway (AID 1224839); also: nearly all actives have a fitted effect of over 15% in size; also: potency is read from the fitted curve at half-maximal effect
# Outline: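 Stable hCAR/CYP2B6-2.2kb HepG2 line in DMEM with 10% FBS; compounds (15 concentrations) and 0.75 uM PK11195 final, 24 h at 37 C/5% CO2, then ONE-Glo luminescence after 30 min.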
# [10] = qHTS assay to identify small molecule antagonists of the estrogen related receptor signaling pathway with the pleiotropic PPARgamma coactivator (PGC) from Tox21 10K library (AID 1224841; call rule not given here; also: actives are mostly falling curves and most rising ones were filed inactive; nearly all actives have a fitted effect of over 50% in size; also: potency is read from the fitted curve at half-maximal effect)
# Outline: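 Test chemicals dissolved in DMSO were applied to pre-incubated (6 h) PGC/ERR cells at 2,000 cells/well for an 18 h, 37 C treatment; reporter luminescence was then read using One-Glo.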
# Chain of Nuclear receptor subfamily 1 group I member 3 (Homo sapiens) (Q14994 whole entry, looked up): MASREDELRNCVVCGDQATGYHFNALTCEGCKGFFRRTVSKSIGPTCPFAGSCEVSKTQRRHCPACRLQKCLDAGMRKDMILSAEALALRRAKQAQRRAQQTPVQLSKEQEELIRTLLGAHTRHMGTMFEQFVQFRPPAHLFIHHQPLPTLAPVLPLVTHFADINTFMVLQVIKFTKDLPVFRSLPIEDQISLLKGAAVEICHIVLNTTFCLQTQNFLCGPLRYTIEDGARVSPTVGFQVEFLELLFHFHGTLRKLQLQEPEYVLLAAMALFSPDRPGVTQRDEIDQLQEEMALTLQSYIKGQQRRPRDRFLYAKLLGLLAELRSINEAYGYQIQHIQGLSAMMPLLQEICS
# Chain of Thyrotropin receptor (Homo sapiens) (P16473 whole entry, looked up): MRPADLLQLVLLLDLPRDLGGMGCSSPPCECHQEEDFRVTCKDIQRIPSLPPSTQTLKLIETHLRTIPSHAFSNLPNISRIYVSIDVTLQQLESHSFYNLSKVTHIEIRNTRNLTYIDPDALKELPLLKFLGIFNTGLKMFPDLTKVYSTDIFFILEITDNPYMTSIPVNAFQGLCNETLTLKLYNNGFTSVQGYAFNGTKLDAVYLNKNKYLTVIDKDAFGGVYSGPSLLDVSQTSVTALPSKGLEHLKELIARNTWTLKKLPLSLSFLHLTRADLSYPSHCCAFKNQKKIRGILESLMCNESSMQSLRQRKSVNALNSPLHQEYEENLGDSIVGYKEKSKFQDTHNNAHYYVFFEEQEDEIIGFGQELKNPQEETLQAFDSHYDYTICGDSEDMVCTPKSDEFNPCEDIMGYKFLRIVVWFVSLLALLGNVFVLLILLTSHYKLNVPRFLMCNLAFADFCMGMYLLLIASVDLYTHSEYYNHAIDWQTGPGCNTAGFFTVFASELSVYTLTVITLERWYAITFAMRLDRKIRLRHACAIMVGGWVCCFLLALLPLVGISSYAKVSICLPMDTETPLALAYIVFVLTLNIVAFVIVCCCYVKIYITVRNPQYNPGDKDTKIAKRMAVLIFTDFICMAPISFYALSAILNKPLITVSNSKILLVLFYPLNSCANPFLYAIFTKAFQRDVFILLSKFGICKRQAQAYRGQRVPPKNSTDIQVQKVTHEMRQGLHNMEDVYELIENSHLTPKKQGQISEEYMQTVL
# Chain of Luciferin 4-monooxygenase (Photinus pyralis) (P08659 whole entry, looked up): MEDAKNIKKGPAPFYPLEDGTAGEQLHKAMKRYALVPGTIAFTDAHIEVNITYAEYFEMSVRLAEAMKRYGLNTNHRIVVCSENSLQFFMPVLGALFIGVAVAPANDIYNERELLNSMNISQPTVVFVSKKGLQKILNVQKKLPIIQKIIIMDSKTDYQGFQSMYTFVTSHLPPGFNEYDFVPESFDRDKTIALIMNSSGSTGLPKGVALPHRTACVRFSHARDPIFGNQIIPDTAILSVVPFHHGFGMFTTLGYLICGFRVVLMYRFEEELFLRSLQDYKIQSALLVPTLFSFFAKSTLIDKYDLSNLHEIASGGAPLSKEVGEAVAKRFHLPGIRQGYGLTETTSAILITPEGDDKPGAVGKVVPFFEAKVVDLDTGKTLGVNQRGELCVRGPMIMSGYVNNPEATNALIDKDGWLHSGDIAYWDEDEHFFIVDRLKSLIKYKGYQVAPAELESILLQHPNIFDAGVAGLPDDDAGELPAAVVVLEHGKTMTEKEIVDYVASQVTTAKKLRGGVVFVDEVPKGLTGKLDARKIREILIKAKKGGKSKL
smiles,measurement,setting,value
C=CC(=C)C,Potency,[1],inactive
same,Potency,[2],inactive
same,Potency,[3],inactive
same,Potency,[4],inactive
same,Potency,[5],inactive
[F][Sn]([c]1ccccc1)([c]1ccccc1)[c]1ccccc1,Potency,[1],1.09 µM (active)
same,Potency,[2],5.03 µM (active)
same,Potency,[3],1.09 µM (active)
same,Potency,[6],1.09 µM (active)
same,Potency,[7],inactive
Nc1ccc(N=Nc2ccccc2)cc1,Potency,[1],24.3 µM (active)
same,Potency,[2],2.24 µM (active)
same,Potency,[8],inactive
same,Potency,[9],30.6 µM (active)
same,Potency,[4],24.3 µM (active)
same,Potency,[10],inactive
same,Potency,[7],3.06 µM (active)
same,Potency,[5],inactive
CNC(=O)Oc1cc(C)cc(C(C)C)c1,Potency,[1],inactive
same,Potency,[2],inactive
same,Potency,[3],inactive
same,Potency,[6],inactive
same,Potency,[10],inactive
same,Potency,[7],inactive
O=C1C(Cl)=C(Cl)C(=O)C(Cl)=C1Cl,Potency,[1],34.2 µM (active) and 30.6 µM (active)
same,Potency,[2],31.6 µM (active) and 15.9 µM (active)
same,Potency,[6],inactive
same,Potency,[8],inactive
same,Potency,[9],inactive
same,Potency,[4],54.3 µM (active) and inactive
same,Potency,[10],60.9 µM (active) and inactive
same,Potency,[7],inactive
same,Potency,[5],27.2 µM (active)
CCN(CC)C(=S)S,Potency,[1],54.9 µM (active) and 13.6 µM (active) and 24.3 µM (active)
same,Potency,[2],inactive
same,Potency,[3],54.9 µM (active) and 12.1 µM (active) and 19.3 µM (active)
same,Potency,[6],13.6 µM (active) and 17.2 µM (active)
same,Potency,[4],30.9 µM (active) and 6.08 µM (active) and 13.7 µM (active)
same,Potency,[5],inactive
Cc1c([N+](=O)[O-])c(C)c([N+](=O)[O-])c(C(C)(C)C)c1[N+](=O)[O-],Potency,[1],inactive
same,Potency,[2],inactive
same,Potency,[3],inactive
same,Potency,[9],34.4 µM (active)
same,Potency,[4],inactive
same,Potency,[10],inactive
same,Potency,[7],inactive
CNN,Potency,[1],inactive
same,Potency,[2],inactive
same,Potency,[3],inactive
same,Potency,[4],inactive
CC1=C2C[C@H]3[C@@H](CC=C4C[C@@H](O)CC[C@@]43C)[C@@H]2CC[C@]12O[C@@H]1C[C@H](C)CN[C@H]1[C@H]2C,Potency,[1],26.6 µM (active)
same,Potency,[2],inactive
same,Potency,[6],inactive
same,Potency,[8],inactive
same,Potency,[9],inactive
same,Potency,[5],inactive
C[C@@H]1CC2=CC(=O)CC[C@@H]2[C@H]2CC[C@@]3(C)[C@@H](CC[C@]3(C)O)[C@@H]21,Potency,[1],inactive
same,Potency,[2],inactive
same,Potency,[3],inactive
same,Potency,[8],inactive
same,Potency,[9],inactive
same,Potency,[4],inactive
same,Potency,[7],inactive
same,Potency,[5],inactive
ClC1=C(Cl)[C@]2(Cl)[C@@H]3[C@H]4C[C@H]([C@@H]5O[C@H]45)[C@@H]3[C@@]1(Cl)C2(Cl)Cl,Potency,[1],inactive
same,Potency,[2],inactive
same,Potency,[3],inactive
same,Potency,[6],inactive
same,Potency,[7],inactive
same,Potency,[5],4.32 µM (active)
Oc1cccc(Cl)c1Cl,Potency,[1],inactive
same,Potency,[3],inactive
same,Potency,[8],inactive
same,Potency,[9],inactive
same,Potency,[4],inactive
same,Potency,[7],inactive
same,Potency,[5],inactive
CC(=O)[O-].CC(=O)[O-].CC(=O)[O-].[Sb+3],"viability change, negative = cytotoxic",[1],0.176% [at 3.27 µM] (inactive)
same,"viability change, negative = cytotoxic",[3],-15.6% [at 3.27 µM] (inactive)
same,"viability change, negative = cytotoxic",[4],3.7% [at 3.27 µM] (inactive)
O.O.O.O.O.O.O.O=S(=O)([O-])[O-].[Co+2],Potency,[1],inactive
same,Potency,[3],inactive
same,Potency,[6],inactive
same,Potency,[4],inactive
CC(=O)[O-].CC(=O)[O-].[Co+2],Potency,[1],inactive
same,Potency,[3],inactive
same,Potency,[6],inactive
same,Potency,[4],inactive
O=C1C[C@@H]2OCC=C3CN4CC[C@]56c7ccccc7N1[C@H]5[C@H]2[C@H]3C[C@H]46,Potency,[1],inactive
same,Potency,[4],inactive
same,Potency,[7],inactive
same,Potency,[5],inactive
CCCCn1cc[n+](C)c1.[Cl][Fe-]([Cl])([Cl])[Cl],Potency,[1],inactive
same,Potency,[3],inactive
same,Potency,[4],inactive
CCN(CC)Cc1nccn1-c1ccc([N+](=O)[O-])cc1C(=O)c1ccccc1Cl,Potency,[1],inactive
same,Potency,[2],inactive
same,Potency,[10],inactive
same,Potency,[7],inactive
same,Potency,[5],inactive
O=[N+]([O-])c1cc(C(F)(F)F)c(Cl)c([N+](=O)[O-])c1Nc1ncc(C(F)(F)F)cc1Cl,Potency,[1],27.3 µM (active)
same,Potency,[3],15.4 µM (active)
same,Potency,[6],15.4 µM (active)
same,Potency,[9],inactive
same,Potency,[4],8.63 µM (active)
O=C(O)[C@H](O)[C@@H](O)C(=O)O,Potency,[1],inactive
same,Potency,[2],inactive
same,Potency,[4],inactive
N#Cc1c2ccccc2cc2ccccc12,Potency,[1],inactive
same,Potency,[2],inactive
same,Potency,[9],inactive
same,Potency,[10],inactive
same,Potency,[7],inactive
same,Potency,[5],inactive
FC(F)C(F)(F)OCC(Cn1cncn1)c1ccc(Cl)cc1Cl (centres undefined),Potency,[1],43 µM (active)
same,Potency,[2],inactive
same,Potency,[4],60.8 µM (active)
Oc1ccc([C@H]2CNCc3c2ccc(O)c3O)cc1O,Potency,[1],inactive
same,Potency,[3],inactive
same,Potency,[6],inactive
same,Potency,[9],inactive
same,Potency,[10],inactive
same,Potency,[7],inactive
[C-]1=CC=CC1.[Cl][Zr+2][Cl].c1cc[cH-]c1,Potency,[1],inactive
same,Potency,[3],inactive
same,Potency,[6],inactive
same,Potency,[4],inactive
S=C=Nc1ccccc1,Potency,[1],inactive
same,Potency,[3],inactive
same,Potency,[6],inactive
same,Potency,[8],inactive
same,Potency,[4],inactive
CCCCCCCCCCCCCCn1cc[n+](C)c1,Potency,[1],27.4 µM (active) and 30.3 µM (active)
same,Potency,[2],inactive
same,Potency,[4],27.4 µM (active) and 30.3 µM (active)
same,Potency,[10],24.4 µM (active) and 24.1 µM (active) and inactive
same,Potency,[7],inactive
CC(=O)[O-].CC(=O)[O-].O.O.[Zn+2],Potency,[1],inactive
same,Potency,[3],inactive
same,Potency,[6],inactive
same,Potency,[4],inactive
CC(C)=CCN1CC[C@@]2(C)c3cc(O)ccc3C[C@@H]1[C@@H]2C,Potency,[1],inactive
same,Potency,[3],inactive
same,Potency,[6],inactive
same,Potency,[4],inactive
same,Potency,[5],inactive
CN1[C@@H]2CC[C@H]1CC(O)C2 (some centres undefined),Potency,[1],inactive
same,Potency,[3],inactive
same,Potency,[6],inactive
same,Potency,[8],inactive
same,Potency,[9],inactive
same,Potency,[4],inactive
C1=CCC=C1,Potency,[1],inactive
same,Potency,[3],inactive
same,Potency,[4],inactive
[Cl-].[Cl-].[Sn+2],Potency,[1],inactive
same,Potency,[3],inactive
same,Potency,[6],inactive
same,Potency,[4],inactive
